# Source: PubChem BioAssay AID1159580 (chemical genetic matrix, 2015)
# Out of some 5,500 compounds screened, about 2,000 (36%) were called active. Inconclusive results (about 18%) are left out. This is one part of the list. Unmarked numbers belong to inactive results. No stated cut-off is given here; in the data, active means normalized growth mostly below about 0.91 (no sharp cut-off); inconclusive means no clear call, values can overlap the other calls; inactive means mostly above about 0.92.
# Test: chemical genetic growth profiling, strain panel (AID 1159580);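 further: tested at 20 µM; growth read once vehicle control cultures reached saturation at 30 °C; 1 = growth at the plate median or of vehicle wells; lower values mean less growth of the strain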
# Settings: growth OD
# [1] = S. cerevisiae deletion strains, locus YBR021W, strain FUR4, active compounds read low
# [2] = S. cerevisiae deletion strains, locus YBR229C, strain ROT2, active compounds read low
# [3] = S. cerevisiae deletion strains, locus YCL029C, strain bik1, active compounds read low
# [4] = S. cerevisiae deletion strains, locus YDL035C, strain GPR1, active compounds read low
# [5] = S. cerevisiae deletion strains, locus YDL074C, strain BRE1, active compounds read low
# [6] = S. cerevisiae deletion strains, locus YDL101C, strain DUN1, active compounds read low
# [7] = S. cerevisiae deletion strains, locus YDL134C, strain PPH21, active compounds read low
# [8] = S. cerevisiae deletion strains, locus YDL185W, strain tfp1, active compounds read low
# [9] = S. cerevisiae deletion strains, locus YDL192W, strain arf1, active compounds read low
# [10] = S. cerevisiae deletion strains, locus YDR101C, strain arx1, active compounds read low
# [11] = S. cerevisiae deletion strains, locus YDR162C, strain NBP2, active compounds read low
# [12] = S. cerevisiae deletion strains, locus YDR318W, strain mcm21, active compounds read low
# [13] = S. cerevisiae deletion strains, locus YDR388W, active compounds read low
# [14] = S. cerevisiae deletion strains, locus YDR502C, strain sam2, active compounds read low
# [15] = S. cerevisiae deletion strains, locus YEL061C, strain CIN8, active compounds read low
# [16] = S. cerevisiae deletion strains, locus YER110C, active compounds read low
# [17] = S. cerevisiae deletion strains, locus YER155C, strain BEM2, active compounds read low
# [18] = S. cerevisiae deletion strains, locus YER167W, strain BCK2, active compounds read low
# [19] = S. cerevisiae deletion strains, locus YGL078C, strain dbp3, active compounds read low
# [20] = S. cerevisiae deletion strains, locus YGL086W, strain mad1, active compounds read low
# [21] = S. cerevisiae deletion strains, locus YGL248W, strain PDE1, active compounds read low
# [22] = S. cerevisiae deletion strains, locus YGR135W, strain pre9, active compounds read low
# [23] = S. cerevisiae deletion strains, locus YGR229C, strain SMI1, active compounds read low
# [24] = S. cerevisiae deletion strains, locus YGR252W, strain gcn5, active compounds read low
# [25] = S. cerevisiae deletion strains, locus YHR030C, strain SLT2, active compounds read low
# [26] = S. cerevisiae deletion strains, locus YHR079C, strain IRE1 (second series), active compounds read low
# [27] = S. cerevisiae deletion strains, locus YHR094C, strain hxt1, active compounds read low
# [28] = S. cerevisiae deletion strains, locus YHR129C, strain ARP1, active compounds read low
# [29] = S. cerevisiae deletion strains, locus YHR200W, strain rpn10, active compounds read low
# [30] = S. cerevisiae deletion strains, locus YIL066C, strain RNR3, active compounds read low
# [31] = S. cerevisiae deletion strains, locus YIL073C, strain SPO22, active compounds read low
# [32] = S. cerevisiae deletion strains, locus YIL125W, strain kgd1, active compounds read low
# [33] = S. cerevisiae deletion strains, locus YIR030C, strain dcg1, active compounds read low
# [34] = S. cerevisiae deletion strains, locus YJL095W, strain BCK1, active compounds read low
# [35] = S. cerevisiae deletion strains, locus YJL134W, strain LCB3, active compounds read low
# [36] = S. cerevisiae deletion strains, locus YJL168C, strain set2, active compounds read low
# [37] = S. cerevisiae deletion strains, locus YJL187C, strain SWE1 (second series), active compounds read low
# [38] = S. cerevisiae deletion strains, locus YKL009W, strain mrt4, active compounds read low
# [39] = S. cerevisiae deletion strains, locus YKL068W, active compounds read low
# [40] = S. cerevisiae deletion strains, locus YKL085W, strain MDH1 (second series), active compounds read low
# [41] = S. cerevisiae deletion strains, locus YKL085W, strain MDH1, active compounds read low
# [42] = S. cerevisiae deletion strains, locus YKR001C, strain vps1, active compounds read low
# [43] = S. cerevisiae deletion strains, locus YLR039C, strain RIC1, active compounds read low
# [44] = S. cerevisiae deletion strains, locus YLR058C, strain SHM2, active compounds read low
# [45] = S. cerevisiae deletion strains, locus YLR102C, strain apc9, active compounds read low
# [46] = S. cerevisiae deletion strains, locus YLR268W, strain sec22, active compounds read low
# [47] = S. cerevisiae deletion strains, locus YLR371W, strain rom2, active compounds read low
# [48] = S. cerevisiae deletion strains, locus YLR418C, strain cdc73, active compounds read low
# [49] = S. cerevisiae deletion strains, locus YML016C, strain PPZ1, active compounds read low
# [50] = S. cerevisiae deletion strains, locus YML032C, strain rad52, active compounds read low
# [51] = S. cerevisiae deletion strains, locus YML124C, strain tub3, active compounds read low
# [52] = S. cerevisiae deletion strains, locus YMR078C, strain ctf18, active compounds read low
# [53] = S. cerevisiae deletion strains, locus YMR223W, strain ubp8, active compounds read low
# [54] = S. cerevisiae deletion strains, locus YMR307W, strain GAS1, active compounds read low
# [55] = S. cerevisiae deletion strains, locus YNL067W, strain RPL9B, active compounds read low
# [56] = S. cerevisiae deletion strains, locus YNL233W, strain BNI4, active compounds read low
# [57] = S. cerevisiae deletion strains, locus YNL250W, strain rad50, active compounds read low
# [58] = S. cerevisiae deletion strains, locus YNL271C, strain bni1, active compounds read low
# [59] = S. cerevisiae deletion strains, locus YNL298W, strain CLA4, active compounds read low
# [60] = S. cerevisiae deletion strains, locus YNL307C, strain MCK1, active compounds read low
# [61] = S. cerevisiae deletion strains, locus YNR052C, strain pop2, active compounds read low
# [62] = S. cerevisiae deletion strains, locus YOL012C, strain htz1
# [63] = S. cerevisiae deletion strains, locus YOL147C, strain pex11, active compounds read low
# [64] = S. cerevisiae deletion strains, locus YOR061W, strain CKA2, active compounds read low
# [65] = S. cerevisiae deletion strains, locus YOR069W, strain VPS5, active compounds read low
# [66] = S. cerevisiae deletion strains, locus YOR136W, strain idh2, active compounds read low
# [67] = S. cerevisiae deletion strains, locus YOR144C, strain elg1, active compounds read low
# [68] = S. cerevisiae deletion strains, locus YOR184W, strain ser1, active compounds read low
# [69] = S. cerevisiae deletion strains, locus YOR316C, strain cot1, active compounds read low
# [70] = S. cerevisiae deletion strains, locus YPL241C, strain CIN2, active compounds read low
# [71] = S. cerevisiae deletion strains, locus YPR119W, strain clb2, active compounds read low
# [72] = S. cerevisiae deletion strains, locus YPR141C, strain kar3, active compounds read low
# [73] = S. cerevisiae deletion strains, locus YPR163C, strain tif3, active compounds read low
# [74] = S. cerevisiae deletion strains, locus YPR167C, strain met16, active compounds read low
# [75] = S. cerevisiae deletion strains, strain wtn01, active compounds read low
smiles,measurement,setting,value
C=C1C([C@]2(C)C(CC(=O)OC)[C@@](C)(COC(C)=O)OC(=O)C[C@@H]2OC(C)=O)[C@@H](OC=O)[C@H](OC(=O)C(O)C(C)CC)[C@@]2(C)[C@H](c3ccoc3)CC(=O)C12O (some centres undefined),normalized growth,[1],0.996
same,normalized growth,[2],1
same,normalized growth,[3],1.02
same,normalized growth,[4],1.01
same,normalized growth,[5],1.02
same,normalized growth,[6],1.02
same,normalized growth,[7],1.01
same,normalized growth,[8],1.01
same,normalized growth,[9],1.01
same,normalized growth,[10],1
same,normalized growth,[11],1.02
same,normalized growth,[12],1.01
same,normalized growth,[13],0.998
same,normalized growth,[14],1.01
same,normalized growth,[15],1
same,normalized growth,[16],1.01
same,normalized growth,[17],1.01
same,normalized growth,[18],1
same,normalized growth,[19],1.02
same,normalized growth,[20],1
same,normalized growth,[21],1.01
same,normalized growth,[22],1.04
same,normalized growth,[23],1.06
same,normalized growth,[24],1.03
same,normalized growth,[25],1.01
same,normalized growth,[26],1.02
same,normalized growth,[27],1.01
same,normalized growth,[28],1.01
same,normalized growth,[29],0.995
same,normalized growth,[30],1.01
same,normalized growth,[31],1.09
same,normalized growth,[32],1
same,normalized growth,[33],1.01
same,normalized growth,[34],1.04
same,normalized growth,[35],1.01
same,normalized growth,[36],1.01
same,normalized growth,[37],1.02
same,normalized growth,[38],0.994
same,normalized growth,[39],1.01
same,normalized growth,[40],0.999
same,normalized growth,[41],0.999
same,normalized growth,[42],1.02
same,normalized growth,[43],1.09
same,normalized growth,[44],1.01
same,normalized growth,[45],1.01
same,normalized growth,[46],1
same,normalized growth,"S. cerevisiae deletion strains, locus YLR342W, strain FKS1 (second series), active compounds read low",1.01
same,normalized growth,[47],1.01
same,normalized growth,[48],1.03
same,normalized growth,[49],1
same,normalized growth,[50],0.991
same,normalized growth,[51],1.01
same,normalized growth,[52],1.02
same,normalized growth,[53],1.01
same,normalized growth,[54],1.1
same,normalized growth,[55],1.02
same,normalized growth,"S. cerevisiae deletion strains, locus YNL153C, strain GIM3, active compounds read low",1.01
same,normalized growth,[56],1.03
same,normalized growth,[57],1.01
same,normalized growth,[58],1.01
same,normalized growth,[59],1.03
same,normalized growth,[60],1.01
same,normalized growth,"S. cerevisiae deletion strains, locus YNL322C, strain KRE1, active compounds read low",1.01
same,normalized growth,[61],1.01
same,normalized growth,"S. cerevisiae deletion strains, locus YOL006C, strain TOP1, active compounds read low",1.04
same,normalized growth,[62],0.797
same,normalized growth,[63],1.01
same,normalized growth,[64],1
same,normalized growth,[65],1.01
same,normalized growth,[66],1
same,normalized growth,[67],1
same,normalized growth,[68],1.01
same,normalized growth,[69],1.01
same,normalized growth,[70],1.01
same,normalized growth,[71],1.01
same,normalized growth,[72],1.02
same,normalized growth,[73],1.01
same,normalized growth,[74],1.01
same,normalized growth,[75],0.997
C=C1C([C@]2(C)C(CC(=O)OC)[C@@](C)(COC(C)=O)OC(=O)C[C@@H]2OC(C)=O)[C@@H](OC=O)[C@H](OC(=O)C(OC(C)=O)C(C)CC)[C@@]2(C)[C@H](c3ccoc3)CC(=O)C12O (some centres undefined),normalized growth,"S. cerevisiae deletion strains, locus YAL013W, strain DEP1, active compounds read low",1.03
same,normalized growth,[1],1.03
same,normalized growth,[2],1.01
same,normalized growth,[3],1.03
same,normalized growth,[4],1.01
same,normalized growth,[5],1.04
same,normalized growth,[6],1.03
same,normalized growth,[7],1.03
same,normalized growth,[8],1.03
same,normalized growth,[9],1.03
same,normalized growth,[10],1.01
same,normalized growth,"S. cerevisiae deletion strains, locus YDR150W, strain NUM1, active compounds read low",1.03
same,normalized growth,[11],1.02
same,normalized growth,[12],1.03
same,normalized growth,[13],1.03
same,normalized growth,[14],1.04
same,normalized growth,[15],1.02
same,normalized growth,[16],1.03
same,normalized growth,[17],1.02
same,normalized growth,[18],1.01
same,normalized growth,[19],1.04
same,normalized growth,[20],1.04
same,normalized growth,[21],1.02
same,normalized growth,[22],1.03
same,normalized growth,[23],1.08
same,normalized growth,[24],1.03
same,normalized growth,[25],1.02
same,normalized growth,[26],1.03
same,normalized growth,[27],1.04
same,normalized growth,[28],1.02
same,normalized growth,[29],1.03
same,normalized growth,[30],1
same,normalized growth,[31],1.06
same,normalized growth,[32],1.02
same,normalized growth,[33],1.03
same,normalized growth,[34],1.04
same,normalized growth,[35],1.02
same,normalized growth,[36],1.03
same,normalized growth,[37],1.03
same,normalized growth,[38],0.952
same,normalized growth,[39],1.03
same,normalized growth,[40],1.16 [resistant] (active)
same,normalized growth,[41],1.16 [resistant] (active)
same,normalized growth,"S. cerevisiae deletion strains, locus YKL190W, strain CNB1, active compounds read low",1.01
same,normalized growth,[42],1.03
same,normalized growth,[43],1.09
same,normalized growth,[44],1.01
same,normalized growth,[45],1.03
same,normalized growth,[46],1.02
same,normalized growth,"S. cerevisiae deletion strains, locus YLR330W, strain CHS5, active compounds read low",1.02
same,normalized growth,[47],1.03
same,normalized growth,[48],1.07
same,normalized growth,[49],1.01
same,normalized growth,[50],1.03
same,normalized growth,[51],1.03
same,normalized growth,[52],1.03
same,normalized growth,[53],1.03
same,normalized growth,[54],1.04
same,normalized growth,[55],1.03
same,normalized growth,[56],1.03
same,normalized growth,[57],1.01
same,normalized growth,[58],1.03
same,normalized growth,[59],1.02
same,normalized growth,[60],1.02
same,normalized growth,[61],1.04
same,normalized growth,[62],1.2
same,normalized growth,[63],1.03
same,normalized growth,[64],1.02
same,normalized growth,[65],1.02
same,normalized growth,[66],1.03
same,normalized growth,[67],1.04
same,normalized growth,[68],1.02
same,normalized growth,[69],1.03
same,normalized growth,[70],1.02
same,normalized growth,[71],1.02
same,normalized growth,[72],1.02
same,normalized growth,[73],1.04
same,normalized growth,[74],1.03
same,normalized growth,[75],1.01
same,normalized growth,"S. cerevisiae strains, strain wild type, active compounds read low",1.03
